Wnt bcat act: activates Wnt/beta-catenin signaling in a reporter cell assay; activation, % at 9.35 µM; activator, plate reader; 1.2% of 300,000 active; AID 743398; in the data active means activation above about 30%, passing the limit was not always enough; inconclusive means no clear call, values can overlap the other calls;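 further: 0% = neutral control wells and 100% = positive control wells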
esBAF inh: SWI/SNF esBAF complex inhibition. mouse ES cells, Bmi1-luciferase knock-in reporter, 24 h; 100% = twice the neutral-well signal. reporter increase, % at 12.5 µM. 2% of 350,000 active. AID 602393; in the data active means activation above about 40%; inconclusive means no clear call, values can overlap the other calls;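 further: 0% = median of the plate's neutral control wells and 100% = double that signal; a rise in the Bmi1 reporter signal indicates esBAF inhibition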
MITF act: increases MITF-driven TRPM1 promoter luciferase signal. AID 588334. activation, % at 12.5 µM. 0.75% of 300,000 active. SK-MEL-5 TRPM1-promoter luciferase, 24 h; % of positive control, neutral wells = 0;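 active means mean activation of at least 80% with every replicate also reaching 80%; inconclusive means mean reaches 80% but some replicate falls short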;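 further: 0% = neutral control wells and 100% = parthenolide positive control wells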
Vif imaging: HIV Vif inhibition. inhibition, % at 7.49 µM. HEK293T cells, Vif self-association by quenched fluorescence, imaging, 24 h. 0.35% of 340,000 active; in the data active means inhibition above about 50%, passing the limit was not always enough; inconclusive means no clear call, values can overlap the other calls; inactive means below about 31%
Glyco luc inh: blocks N-linked glycosylation in D54 reporter cells | 0.23% of 360,000 active | D54 ERlucT glycosylation luciferase reporter, 24 h; percent of 100 nM tunicamycin response | reporter increase, % at 12.5 µM;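 active means mean luciferase reporter signal, scaled so untreated is 0 and the glycosylation-blocking control 100, at or above a set limit in every replicate; inconclusive means mean reaches the limit but not every replicate does; inactive means mean below the limit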;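 further: luciferase carries N-glycosylation sites so blocking glycosylation raises the light; 0% = median of neutral control wells and 100% = median of 100 nM tunicamycin wells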
PfHsp90 set2: reduces growth (ATP signal) of yeast expressing P. falciparum Hsp90 | S. cerevisiae expressing PfHsp90, BacTiter-Glo ATP, 48 h; yeast lacking PDR1 and PDR3 efflux regulators | inhibition, % at 9.4 µM | 0.32% of 310,000 active;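 active means every replicate shows inhibition above about 80%, whatever the replicate mean, limit read from the data; inconclusive means mean inhibition reaches the set limit but some replicate falls short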;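 further: 0% = DMSO neutral controls and 100% = 20 µM radicicol positive controls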
Active calls of the source: *; ? = inconclusive; . = no result shown. Compounds with a hit are over-represented: about 3% of the library has one in this group of screens.

SMILES	Wnt bcat act	esBAF inh	MITF act	Vif imaging	Glyco luc inh	PfHsp90 set2
O=c1[nH]c(=O)n(C2CC(O)C(CO)O2)cc1Br (stereo not given)	10.6	.	.	5.9	35.8*	-17.0
COc1ccc(-c2cc3cc(OC)c(OC)cc3cn2)cc1	?	67.6*	72.2	-1.5	3.2	9.6
Cc1cccc(-c2nnc(-c3ccc4ccccc4c3)o2)c1	-5.4	-13.3	48.3	14.0	-12.3	-19.3
COC(=O)c1ccccc1NC(=O)c1cnn2c(C(F)F)cc(C3CC3)nc12	1.0	-5.8	11.1	1.6	-1.8	-12.6
COc1ccc2nc(NC(=O)c3cc(C)oc3C)sc2c1	.	32.2	96.1*	-5.3	-5.4	41.8
COc1cccc(C(=O)Oc2ccccc2/C=C\C(=O)c2cc3ccccc3o2)c1	152.3*	.	-17.4	-3.1	5.4	-0.7
CSc1nnc2c(n1)c(C)nn2-c1cccc(C)c1	37.5*	45.3*	.	-17.1	-1.7	27.2
Nc1nc(CCl)nc(Nc2ccccc2)n1	4.4	.	19.7	-6.0	3.8	10.2
COCCc1nc2ccc(C(=O)N3CCCCC3COC)cc2o1 (stereo not given)	2.1	12.9	7.8	0.6	1.3	2.8
CC(C)(C)c1ccc(OCCn2ccccc2=O)cc1	62.2*	59.5*	.	-26.0	2.6	.
COCCN(C(=O)c1csnn1)C(C(=O)NC(C)(C)C)c1cccc(OC)c1 (stereo not given)	.	-10.1	.	0.7	2.4	4.9
Cc1cc(N2CCC(C(=O)NC3CC3)CC2)nc(-c2ccccc2)n1	.	0.5	.	3.8	0.3	11.8
COC(=O)c1ccc(/C=N/Nc2nc(C)c(C)s2)cc1	33.6*	.	.	0.6	-2.4	-3.4
COc1ccc(NC(=O)CCS(=O)(=O)c2ccc3c(c2)CCN3C(C)=O)cc1	-2.5	-3.0	-5.7	-5.0	0.2	-3.8
O=C(/C=C/c1ccccc1Cl)c1ccccc(=O)c1O	.	.	-5.8	10.7	18.9	95.9*
O=S(=O)([N-]c1nc2ccccc2nc1-n1cc[n+](Cc2ccccc2)c1)c1ccc(Br)cc1	-0.8	.	.	-2.4	48.3*	.
Cc1nc(-c2coc3cc(O)c(C)cc3c2=O)cs1	.	.	-17.2	-0.7	-16.8	28.0
O=C(Nc1ccccc1Cl)c1ccc(-c2ccccn2)s1	30.0	82.2*	?	-10.7	-2.0	-16.8
O=C(NNS(=O)(=O)c1ccccc1)C1CCN(S(=O)(=O)c2ccccc2)CC1	42.3*	2.3	11.6	2.7	3.9	-9.2
COc1cccc2c1OCC(C(=O)Nc1nccs1)=C2	?	?	119.5*	-4.2	-6.3	-12.5
Cc1nc(N)sc1-c1csc(N(C)c2ccc(O)cc2)n1	-2.7	43.5*	37.7	-9.2	-2.3	-1.4
CC1(C)CC(=O)C(C=Nc2ccc(O)cc2)=C(O)C1	6.3	4.0	14.6	-8.6	2.0	7.5
Cc1cc(C)nc(NS(=O)(=O)c2ccc(NS(=O)(=O)c3ccsc3)cc2)n1	-1.1	-4.6	.	74.4*	1.5	.
O=C(c1coc2ccc(O)cc12)C1CC1	.	19.8	12.0	9.0	1.5	-3.6
Cc1ccc(NC(=O)c2cc(N3C(=O)C=CC3=O)ccc2N2CCOCC2)cc1Cl	-3.5	.	-76.0	-0.4	-5.0	104.6*
SMILES	Wnt bcat act	esBAF inh	MITF act	Vif imaging	Glyco luc inh	PfHsp90 set2
NC(=O)c1ccc(NC(=O)c2ccc3c(c2)OCO3)cc1	-1.5	22.1	88.3*	-2.7	-3.8	8.0
Cc1c(C(=O)Nc2cnccn2)oc2ccccc12	4.8	61.2*	7.1	-4.9	18.8	-11.4
NC1(C(=O)O)CC1	-11.2	-7.1	-7.5	-2.3	0.8	6.6
CO[C@@H]1CN(C)C(=O)c2cc(NC(=O)C3CCCC3)ccc2OC[C@@H](C)N(CC2CC2)C[C@@H]1C	.	-2.2	.	.	.	.
CC(=O)NC(c1ccc(C)cc1)c1cc(Cl)c2cccnc2c1O (stereo not given)	-6.3	-44.0	-36.9	3.3	-10.6	114.5*
Cc1ccccc1-n1c(=O)cc(N2CCN(Cc3ccccc3)CC2)[nH]c1=O	-2.2	-4.9	.	.	4.6	11.9
CCCCCC(=O)Nc1nc2ccccc2[nH]1	53.4*	?	.	-14.1	-0.3	.
Cn1c(N)c(C(=O)COC(=O)Cc2ccccc2F)c(=O)n(C)c1=O	2.5	-1.1	5.3	-3.8	1.3	10.4
O=C(C[C@H]1CC[C@H]2[C@@H](COC[C@@H](O)CN2CC2CCCCC2)O1)NCC1CC1	.	-2.6	.	.	.	.
Cc1ccccc1-c1nc2cc(Cl)ccc2o1	37.9*	.	?	-5.4	1.0	71.3
CC1(N2CCOCC2)C(=O)c2ccccc2C1=O	-1.5	.	-6.3	-4.6	0.7	0.0
CCCCN1C(=O)/C(=C2\SC(N3CCOCC3)=NC2=O)c2ccccc21	3.6	18.6	.	-2.1	2.5	-20.1
COc1cccc(Nc2ncnc3ccccc23)c1	.	58.1*	?	-5.6	-7.0	-26.9
CCC(CC)c1nnc(NC(=O)C23CC4CC(CC(NC(C)=O)(C4)C2)C3)s1	-1.1	8.5	-14.3	-27.0	-0.4	19.3
O=C(CNC(=O)c1cccs1)Nc1ncccc1O	-0.3	-4.4	2.7	13.5	-1.8	.
C/C(=N\NC(=O)c1ccc2c(c1)OCO2)c1ccc(NS(C)(=O)=O)cc1	2.5	50.9*	20.9	-0.2	0.1	-24.8
CCOC(=O)CN1C(=O)S/C(=C/c2cc(C)n(-c3ccccn3)c2C)C1=O	.	44.7*	52.6	0.9	-5.5	-37.7
CCOc1ccc(NC(=O)c2ccc(NCC(=O)N3CCCCCC3)cc2)cc1	-0.6	.	-4.2	6.0	1.7	-6.5
O=C(c1cc(-c2ccc(Cl)c(Cl)c2)on1)N1CCCCCC1	21.8	58.5*	131.1*	-11.8	-1.3	2.0
O=C(CNC(=O)c1cn2ccccc2n1)Nc1ccc(F)c(F)c1	34.5*	.	77.8	-7.6	-0.8	.
C#CCNC(=O)c1cccn1-c1ncc(C(F)(F)F)cc1Cl	1.2	.	5.8	17.9	0.9	14.7
CCc1sc(C(=O)Nc2cccnc2)cc1Br	9.1	50.3*	44.2	-5.0	-1.0	18.9
O=C(c1ccccc1)c1ccc(N2CCOCC2)c(F)c1	29.7	57.8*	69.9	11.2	-3.3	9.0
O=C1C(Cl)=C(Nc2ccccc2O)C(=O)N1CCc1ccccc1	-0.8	62.2*	-2.4	-0.1	0.7	-7.6
CC(=O)Nc1ccc2nc(-c3ccncc3)[nH]c2c1	-6.7	-2.0	-1.6	19.1	0.4	-1.0
CCOC(=O)Cc1ccc2sc(-c3ccccc3)nc2c1	.	69.3*	20.4	-4.2	5.3	1.1
CCN(CC)S(=O)(=O)c1cccc(C(=O)N[C@H](C(=O)NCc2ccccc2F)C(C)C)c1	.	4.4	.	-15.5	1.0	.
COc1cccc(C=Nc2ccccc2C(=O)Nc2nccs2)c1OC	1.4	-1.1	.	-7.3	1.6	2.8
CNc1ncc(C(=O)c2ccc(Cl)cc2)s1	.	36.3	.	7.7	-2.0	-6.8
